Laboratory results published in PubChem BioAssay (NCATS).
Results filed as inconclusive are left out. Values without a mark were called inactive. Calls come from the whole dose curve; as a rule, active = well fitted inhibition curve with a large enough effect; inconclusive = small, poorly fitted or top-dose-only effect; inactive = flat fitted curve, though single readings scatter.

Tested on: Zika virus NS2B-NS3 protease
Assay: Primary screen GU AMC qHTS for Zika virus inhibitors (AID 1347154);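 note: 0% = no-inhibitor control and -100% = no-enzyme control; nearly all actives have a fitted effect of over 70% in size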
Conditions: Zika NS2B-NS3 unlinked protease, AMC fluorogenic substrate; series mostly up to 54.1 µM; activity change, negative = inhibition: at the top concentration
In short: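 Fluorogenic AMC-substrate cleavage by noncovalent NS2B-NS3 protease complex (25 nM, pH 8.0 Tris buffer with Tween 20) followed for 15 minutes at room temperature (~20% conversion). Percent inhibition from ex340/em450 signal change, fitted by 4-parameter Hill equation.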

| Compound | activity change, negative = inhibition |
| --- | --- |
| CCN(CC)Cc1nccn1-c1ccc([N+](=O)[O-])cc1C(=O)c1ccccc1Cl | 2.6% |
| CC[C@H]1C[C@H]2[C@@H]3CCC4=CC(=O)CC[C@@H]4[C@H]3CC[C@]2(C)[C@H]1O | -1.59% |
| CCS(=O)(=O)C(C)(C)S(=O)(=O)CC | -1.06% |
| Oc1c(Br)cc(Br)cc1Br | 3.71% |
| C[C@]12C=CC(=O)C=C1CC[C@@H]1[C@@H]2CC[C@@]2(C)[C@H]1CC[C@]2(C)O | -2.86% |
| NCc1cccnc1 | 5.09% |
| CCOC(=O)C1(c2ccccc2)CCN(CCc2ccc(N)cc2)CC1 | -8.32% |
| CC(Cc1ccccc1)NCc1ccccc1Cl (centres undefined) | -11% |
| CCCC[N+]1(C)[C@@H]2CC(OC(=O)[C@H](CO)c3ccccc3)C[C@H]1[C@@H]1O[C@@H]12 (some centres undefined) | 4.98% |
| C[N+]1(C)[C@@H]2CC[C@H]1CC(OC(=O)C(CO)c1ccccc1)C2 (some centres undefined) | -3.26% |
| CNC(=O)NC(O)C(Cl)(Cl)Cl (centres undefined) | -0.312% |
| C=CCN1CC[C@]23CCCC[C@H]2[C@H]1Cc1ccc(O)cc13 | -0.941% |
| C[C@]12CC[C@H](O)CC1=CC[C@@H]1[C@@H]2CC[C@]2(C)C(=O)CC[C@@H]12 | 3.05% |
| COc1cc(CC(C)N)c(OC)cc1Br (centres undefined) | -1.56% [at 104 µM] |
| C[C@H]1C(=O)O[C@@H]2CCN3CC=C(COC(=O)[C@](C)(O)[C@]1(C)O)[C@H]23 | 2.09% |
| CCC(=O)C(CCN(C)C)(c1ccccc1)c1ccccc1 | 2.84% |
| COP(=O)(OC)OC=C(Cl)Cl | -6.9% |
| CCOC(=O)NC(O)C(Cl)(Cl)Cl (centres undefined) | -0.0254% |
| CC(C)(C)OC(=O)c1ncn2c1[C@@H]1CCCN1C(=O)c1c(Br)cccc1-2 | 0.553% |
